Assay [1] is described as follows: qHTS assay to identify small molecule agonists of the peroxisome proliferator-activated receptor delta (PPARd) signaling pathway - cell viability counter screen (AID 743211). Also: nearly all actives have a fitted effect of over 55% in size. Also: potency is read from the fitted curve at half-maximal effect. An outline of the steps: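 qHTS cell viability: PPARd-bla HEK293H; 17 h cpd, 37C; CellTiter-Glo, luminescence at 30 min RT.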
The target of assay [2] is Peroxisome proliferator-activated receptor delta (Homo sapiens) (UniProt Q03181). The experiment in a line: qHTS assay to identify small molecule agonists of the peroxisome proliferator-activated receptor delta (PPARd) signaling pathway (AID 743212; calls by dose curve). Summed up: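 A PPARd-bla HEK293H line with beta-lactamase under an Upstream Activator Sequence is treated with compounds at 37 C. Substrate loading for 2 h at room temperature precedes the fluorescence measurement.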
Background: qHTS replaces the single test concentration by a dilution series.

A short description of assay [3]: qHTS assay to identify small molecule antagonists of the peroxisome proliferator-activated receptor delta (PPARd) signaling pathway - cell viability counter screen (AID 743213). Also: nearly all actives have a fitted effect of over 50% in size. Also: potency is read from the fitted curve at half-maximal effect. Summed up: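 PPARd-bla HEK293H cells (3000/well) got compound plus 300 nM L165041 agonist for 17 h at 37 C. Viability in the same wells came from CellTiter-Glo luminescence after 30 min at room temperature.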

In assay [4] the target is Bile acid receptor (Homo sapiens) (UniProt Q96RI1). The experiment in a line: qHTS assay to identify small molecule antagonists of the farnesoid-X-receptor (FXR) signaling pathway (AID 743217; active = well fitted inhibition curve with a large enough effect in the signal ratio in the repeat runs, not every such curve was filed as active; the % refers to the signal ratio). An outline of the steps:
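In this cell-based antagonist screen, inhibition of CDCA-driven (50 uM final) UAS-beta-lactamase expression in HEK 293T cells was measured by FRET fluorescence following 16 h compound exposure at 37 °C.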

Assay [5] is described as follows: qHTS assay to identify small molecule agonists of the farnesoid-X-receptor (FXR) signaling pathway - cell viability counter screen (AID 743218). Also: nearly all actives have a fitted effect of over 45% in size. Also: potency is read from the fitted curve at half-maximal effect. Summed up:
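After 16 h at 37 C with test compounds, FXR-bla HEK 293T cells were given LiveBLAzer B/G substrate for 2 h at RT and then CellTiter-Glo; luminescence was taken after 30 min.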

Assay [6] concerns the target Bile acid receptor (Homo sapiens) (UniProt Q96RI1). Put plainly: qHTS assay to identify small molecule agonists of the farnesoid-X-receptor (FXR) signaling pathway (AID 743220; active = well fitted activation curve with a large enough effect in the signal ratio in the repeat runs, not every such curve was filed as active; the % refers to the signal ratio). Summed up:
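Beta-lactamase reporter under UAS control in GeneBLAzer FXR HEK 293T cells (5000/well) measured with LiveBLAzer FRET substrate after 2 h at room temperature. Compound exposure lasted 16 h at 37C.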

Assay [7] can be described thus: qHTS assay to identify small molecule antagonists of the farnesoid-X-receptor (FXR) signaling pathway - cell viability counter screen (AID 743221; active = well fitted cell-killing curve with a large enough effect in the repeat runs, not every such curve was filed as active; also: nearly all actives have a fitted effect of over 50% in size; also: potency is read from the fitted curve at half-maximal effect). Summed up: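 After a 5 h settling period, FXR-bla HEK 293T cells receive compound and chenodeoxycholic acid (50 uM final) and incubate 16 h at 37 C; CellTiter-Glo luminescence, read after 30 min at room temperature, reports cell viability.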

Assay [8] concerns the target Peroxisome proliferator-activated receptor delta (Homo sapiens) (UniProt Q03181). The experiment in a line: qHTS assay to identify small molecule antagonists of the peroxisome proliferator-activated receptor delta (PPARd) signaling pathway (AID 743215; active = well fitted inhibition curve with a large enough effect in the signal ratio in the repeat runs, not every such curve was filed as active; the % refers to the signal ratio;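 also: cells stimulated with agonist L165041 at 300 nM final during compound exposure; series mostly up to about 62 µM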). Summed up: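 With L165041 present at 300 nM final, compounds were incubated 17 h at 37 C on PPARd UAS-bla HEK293H cells. A FRET-based beta-lactamase substrate was then applied for 2 h at room temperature and fluorescence intensity recorded.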

In assay [9] the target is Vitamin D3 receptor (Homo sapiens) (UniProt P11473). Put plainly: qHTS assay to identify small molecule agonists of the vitamin D receptor (VDR) signaling pathway (AID 743222; calls by dose curve). An outline of the steps:
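VDR-bla cells were seeded, left 4 h, treated with compounds in DMSO for 16 h, incubated 2 h at RT with B/G FRET substrate, and read for fluorescence.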

Assay [10] has the same target. Put plainly: qHTS assay to identify small molecule antagonists of the vitamin D receptor (VDR) signaling pathway (AID 743223; active = well fitted inhibition curve with a large enough effect in the signal ratio in the repeat runs, not every such curve was filed as active; the % refers to the signal ratio; also: potency is read from the fitted curve at half-maximal effect). Summed up: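 Reporter line VDR-bla; stimulus 1alpha,25-(OH)2 vitamin D3, 3 nM final; compound co-addition, 16 h 37C/5% CO2; LiveBLAzer B/G substrate 2 h RT; fluorescence intensity.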

Values joined by “and” are separate entries in the source; they are usually repeats but may differ in a detail not shown here. Equal entries are not always repeated. Results filed as inconclusive are left out. A structure can be active in one record and inactive in another. Active and inactive are the calls of the source. Unless noted, calls follow the shape of the dose curve; as a rule, active = well fitted curve in the direction sought with a large enough effect in the repeat runs; inconclusive = weak or mixed curves; inactive = no such curve, though single readings can be large; an effect the other way counts as inactive or inconclusive.

Sequence of Bile acid receptor (Homo sapiens) (Q96RI1 whole entry, looked up): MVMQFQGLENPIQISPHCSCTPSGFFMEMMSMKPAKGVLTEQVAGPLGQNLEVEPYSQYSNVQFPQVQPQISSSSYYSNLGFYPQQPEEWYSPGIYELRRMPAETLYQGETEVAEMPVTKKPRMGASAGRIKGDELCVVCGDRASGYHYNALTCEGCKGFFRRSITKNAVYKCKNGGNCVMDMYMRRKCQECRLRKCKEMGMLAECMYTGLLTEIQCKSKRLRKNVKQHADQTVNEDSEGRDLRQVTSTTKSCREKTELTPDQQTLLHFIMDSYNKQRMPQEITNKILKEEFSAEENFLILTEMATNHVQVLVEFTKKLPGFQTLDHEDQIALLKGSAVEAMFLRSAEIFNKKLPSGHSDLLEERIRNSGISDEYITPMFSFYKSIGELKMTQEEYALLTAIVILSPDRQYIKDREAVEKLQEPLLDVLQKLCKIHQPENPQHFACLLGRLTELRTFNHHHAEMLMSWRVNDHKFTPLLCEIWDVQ
Sequence of Peroxisome proliferator-activated receptor delta (Homo sapiens) (Q03181 whole entry, looked up): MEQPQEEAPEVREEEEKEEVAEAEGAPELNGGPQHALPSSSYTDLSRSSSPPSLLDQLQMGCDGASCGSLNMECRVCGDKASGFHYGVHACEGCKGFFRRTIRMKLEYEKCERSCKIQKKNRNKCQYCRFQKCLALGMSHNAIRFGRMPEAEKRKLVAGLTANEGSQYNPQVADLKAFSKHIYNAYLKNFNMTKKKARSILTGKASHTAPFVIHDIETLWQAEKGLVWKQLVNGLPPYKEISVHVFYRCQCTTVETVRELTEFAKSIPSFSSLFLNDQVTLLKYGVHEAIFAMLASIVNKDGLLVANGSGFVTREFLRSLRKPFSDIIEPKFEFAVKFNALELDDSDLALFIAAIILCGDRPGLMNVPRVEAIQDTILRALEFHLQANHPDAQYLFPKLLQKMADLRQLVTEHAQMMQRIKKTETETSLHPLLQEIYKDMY
Sequence of Vitamin D3 receptor (Homo sapiens) (P11473 whole entry, looked up): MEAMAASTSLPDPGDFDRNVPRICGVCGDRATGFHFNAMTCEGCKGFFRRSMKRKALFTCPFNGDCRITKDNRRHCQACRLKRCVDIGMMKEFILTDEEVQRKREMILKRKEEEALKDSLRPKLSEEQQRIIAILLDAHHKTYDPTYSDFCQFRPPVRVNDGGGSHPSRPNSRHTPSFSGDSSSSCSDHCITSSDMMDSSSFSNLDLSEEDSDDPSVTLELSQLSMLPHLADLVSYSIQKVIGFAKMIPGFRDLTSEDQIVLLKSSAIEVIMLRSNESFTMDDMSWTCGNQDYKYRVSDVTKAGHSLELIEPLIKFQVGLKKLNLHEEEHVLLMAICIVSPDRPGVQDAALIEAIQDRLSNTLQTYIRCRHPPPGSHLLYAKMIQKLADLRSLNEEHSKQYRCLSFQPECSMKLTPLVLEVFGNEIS

Regarding `O=C(O)C(O)C(O)C(=O)O` (centres undefined), the Potency entry in [1], in assay [3], in assay [4], in assay [5] and in assay [7] was “inactive” each time. Moreover, the molecule was called inactive in assay [2] and in [6].
Take `COc1ccc2c(c1OC)C(=O)O[C@H]2[C@@H]1c2cc3c(cc2CCN1C)OCO3`: the Potency entry in [1], in assay [3], in [8] and in assay [7] was “inactive” throughout. In addition, the molecule was called inactive in assay [2].
With `CCC1CCC(=O)O1` (centres undefined), the Potency result in [1], in assay [3], in assay [8] and in assay [7] was “inactive” in each case. In addition, the molecule was classed as inactive in assay [2] and in assay [9].
For the molecule `OCCCl`, the Potency entry in [1], in [3], in assay [4], in assay [5], in [7] and in [10] was “inactive” in each case. In addition, the call in assay [2], in [6] and in [9] was inactive.
`FC(F)OC(F)(F)C(F)Cl` (centres undefined): the Potency entry in assay [1], in assay [3], in assay [8], in assay [5], in assay [7] and in [10] was “inactive” throughout. For the same molecule, in [2], the outcome was inactive.
As for `C=CCSSCC=C`, the Potency result in [1], in [3], in assay [8], in assay [5], in [7] and in [10] was “inactive” each time. Besides, the outcome in assay [2] and in assay [9] was inactive.
Take `Nc1c(Br)cc(Br)c2c1C(=O)c1ccccc1C2=O`: the Potency result in [1], in assay [3], in [8], in assay [7] and in [10] was “inactive” each time. Moreover, the call in assay [2] was inactive.
`O=C(CCl)CCl`: the Potency entry was “inactive and 54.9 µM (active)” in assay [1]; “inactive and 54.9 µM (active)” in [5]. The molecule was called inactive in assay [2] and in assay [9]. The Potency entry in [3], in [8], in assay [7] and in [10] was “inactive” each time.
For the molecule `C1CCNCC1`, the Potency result in assay [1], in assay [3], in assay [8], in assay [7] and in assay [10] was “inactive” in each case. Also, the molecule was classed as inactive in assay [2].
Consider `CC(C)(C)NCC(O)c1cc(Cl)c(N)c(C(F)(F)F)c1` (centres undefined), for which the Potency entry in assay [1], in assay [3], in assay [8], in assay [5], in assay [7] and in [10] was “inactive” throughout. Moreover, the call in [2] and in assay [9] was inactive.
As for `COc1ccc(C(=O)c2c(C)n(CCN3CCOCC3)c3ccccc23)cc1`, the Potency result in assay [1], in assay [3], in assay [8] and in [7] was “inactive” each time. Moreover, the molecule was classed as inactive in assay [2] and in [6].
Regarding `CCc1cnc(C2=NC(C)(C(C)C)C(=O)N2)c(C(=O)O)c1` (centres undefined), the Potency entry in assay [1], in assay [3], in assay [8], in [5], in [7] and in assay [10] was “inactive” in each case. Further, the outcome in assay [2] and in assay [9] was inactive.
`CCC1(CC)C(=O)NC(=O)NC1=O`: the Potency entry in [1], in assay [3], in [8], in assay [5], in assay [7] and in [10] was “inactive” in each case. Besides, in assay [2], the outcome was inactive.
`C=CCc1ccc(OC(=O)Cc2ccccc2)c(OC)c1`: the Potency result in assay [1], in [3] and in assay [7] was “inactive” throughout. The molecule was classed as inactive in assay [2] and in assay [9].
`CCOC(=O)c1cn2nc(OP(=S)(OCC)OCC)cc2nc1C`: the Potency result in assay [1], in [3], in assay [8] and in assay [7] was “inactive” each time. In addition, the call in [2] and in assay [6] was inactive.
With `CCC(C)(C)O`, the Potency result in assay [1], in assay [3], in assay [8], in [7] and in assay [10] was “inactive” each time. Further, the molecule was classed as inactive in assay [2] and in [9].
In the case of `CCC(C)(C)c1ccc(O)c(C(C)(C)CC)c1`, the Potency in [1] was 19.3 µM (active) and 19.5 µM (active); in [3] it was 17.2 µM (active) and 38.9 µM (active); in assay [7] it was 19.5 µM (active); in assay [10], 12.2 µM (active) and 17.4 µM (active). Moreover, the call in assay [2] was inactive. Also, the Potency entry in assay [8] was “inactive”.
Turning to `O=C(Cc1ccccc1)OCCc1ccccc1`, the Potency entry in [1], in assay [3], in assay [8] and in assay [7] was “inactive” each time. Further, the molecule was classed as inactive in assay [2] and in assay [9].
On to `CC(C)CCON=O`, for which the Potency entry in assay [1], in assay [3], in [8] and in assay [7] was “inactive” in each case. Also, the call in assay [2] and in [9] was inactive.
As for `CCCCCCCCCCCCCCCl`, the Potency entry in assay [1], in [3], in assay [8], in assay [5], in [7] and in assay [10] was “inactive” each time. The result in assay [2] and in assay [9] was inactive.
Turning to `CCCCC(CC)CO[N+](=O)[O-]` (centres undefined), the Potency result in [1], in assay [3], in assay [8] and in assay [7] was “inactive” in each case. The molecule was classed as inactive in assay [2].
Consider `CCOc1cccc(C2(N3CCN(c4ccccc4)CC3)CCC(C)CC2)c1` (centres undefined), for which the Potency result in assay [1], in assay [3], in [8], in [7] and in assay [10] was “inactive” each time. For the same molecule, in [2], the molecule was called inactive.
For `CC(C)c1ccc(NC(=O)N(C)C)cc1`, the Potency entry in [1], in [3], in assay [8], in [5], in [7] and in [10] was “inactive” throughout. The molecule was called inactive in assay [2] and in assay [9].
For the molecule `CC(C)(C#N)C(C)(C)C#N`, the Potency entry in [1], in assay [8], in [4], in assay [5] and in assay [7] was “inactive” in each case. Besides, the result in [2] and in [6] was inactive.
On to `CCc1ccccc1N`, for which the Potency entry in assay [1], in assay [8], in assay [5], in assay [7] and in assay [10] was “inactive” each time. In addition, the call in assay [2] and in assay [9] was inactive.
With `NCCc1cc(O)c(O)cc1O`, the Potency entry in assay [1], in assay [8], in assay [5], in assay [7] and in [10] was “inactive” throughout. Moreover, the molecule was classed as inactive in [2] and in [9].
Consider `N#CC(C#N)=C(C#N)C#N`, for which the Potency result in assay [1], in assay [8], in assay [5], in [7] and in [10] was “inactive” in each case. In addition, the outcome in assay [2] and in assay [9] was inactive.
Regarding `Cc1ccccc1`, the Potency entry in assay [1], in assay [8], in assay [5], in assay [7] and in assay [10] was “inactive” throughout. The result in assay [2] was inactive.
As for `CC(C)C1(C)N=C(c2ncccc2C(=O)O)NC1=O` (centres undefined), the Potency entry in [1], in assay [8], in assay [4], in [5], in [7] and in assay [10] was “inactive” in each case. In addition, the outcome in [2], in assay [6] and in [9] was inactive.
Take `Cc1nnc(-c2ccccc2)c(=O)n1N`: the Potency entry in assay [1], in assay [8], in [4], in [5] and in [7] was “inactive” in each case. The call in assay [2] was inactive.
For `O=C(N[C@H]1CN2CCC1CC2)c1ccc2c(c1)OCCO2`, the Potency entry in assay [1], in assay [3], in assay [7] and in assay [10] was “inactive” in each case. Also, the call in assay [2] was inactive.
For `CCOP(=S)(OCC)SCSc1cc(Cl)ccc1Cl`, the Potency entry in assay [1], in assay [8], in assay [5] and in assay [7] was “inactive” in each case. The result in [2] and in assay [9] was inactive.
